Source: ChEMBL document CHEMBL1157539, “Thousands of chemical starting points for antimalarial lead identification” (Nature, 2010)

Experiments:
Format in all cases: functional
[1] = system: Plasmodium falciparum; assay: GSK_TCMDC: Inhibition of Plasmodium falciparum 3D7 in whole red blood cells, using parasite LDH activity as an index of growth. Test compounds present at 2uM
[2] = system: Plasmodium falciparum; assay: GSK_TCMDC: Inhibition of Plasmodium falciparum Dd2 in whole red blood cells, using parasite LDH activity as an index of growth. Test compounds present at 2uM
[3] = system: HepG2; assay: GSK_TCMDC: Percent inhibition of human HepG2 cell line. Test compounds present at 10uM.

Cc1ccnc(NC(=O)c2cc(-c3cccc([N+](=O)[O-])c3)nc3onc(C)c23)c1
Inhibition [1]: 91% | Inhibition [2]: 44% | Inhibition [3]: 5%

COc1cc(C2C(Oc3ccccc3)C(=O)N2Cc2ccc(F)cc2)cc(OC)c1OC (centres undefined)
Inhibition [1]: 100% | Inhibition [2]: 97% | Inhibition [3]: 0%

Cn1ccnc1CCC(=O)Nc1ccc(Cl)cc1C(=O)Nc1ccc(Cl)cc1
Inhibition [1]: 92% | Inhibition [2]: 3% | Inhibition [3]: 28%

Nc1ccc2[nH]cc(C3CCN(CC4CCC(NC(=O)/C=C/c5ccc(Cl)c(Cl)c5)CC4)CC3)c2n1 (centres undefined)
Inhibition [1]: 100% | Inhibition [2]: 93% | Inhibition [3]: 18%

NC(=O)c1cccc(CN2Cc3ccccc3OC3(CCN(Cc4c[nH]c5cnccc45)CC3)C2)c1.O=C(O)C(F)(F)F
Inhibition [1]: 94% | Inhibition [2]: 2% | Inhibition [3]: 9%

NC(=O)c1cccc(C(=O)Nc2ccc(-c3cccc(-c4nc5cc(F)ccc5[nH]4)c3)cc2)c1
Inhibition [1]: 94% | Inhibition [2]: 5% | Inhibition [3]: 45%

N#Cc1cc(C(=O)c2cc(Br)ccc2O)cn(-c2cc(Cl)cc(Cl)c2)c1=O
Inhibition [1]: 98% | Inhibition [2]: 35% | Inhibition [3]: 42%

Oc1ccccc1-c1nc2cccnc2n1CCc1cccc(C(F)(F)F)c1
Inhibition [1]: 93% | Inhibition [2]: 36% | Inhibition [3]: 4%

CCN(CCNC(=O)Cn1c(C)cc2cc([N+](=O)[O-])ccc21)c1cccc(C)c1
Inhibition [1]: 97% | Inhibition [2]: 95% | Inhibition [3]: 0%

COc1c(C2CCN(CCCCNC(=O)c3ccc(-c4ccc(Cl)cc4)cc3)CC2)ccc2c1C(C)(C)CCC2(C)C
Inhibition [1]: 95% | Inhibition [2]: 42% | Inhibition [3]: 94%

CCCCCCN(CCCCCC)CC(O)c1c(OC)ccc2ccccc12.Cl (centres undefined)
Inhibition [1]: 100% | Inhibition [2]: 100% | Inhibition [3]: 18%

NC(=O)c1ccc(-c2ccc3ccnc(N)c3c2)cc1.O=C(O)C(F)(F)F
Inhibition [1]: 100% | Inhibition [2]: 98% | Inhibition [3]: 56%

COC(=O)Nc1cc(C(F)(F)F)ccc1N1CCCC(NS(=O)(=O)c2ccc(C(C)(C)C)cc2)C1 (centres undefined)
Inhibition [1]: 97% | Inhibition [2]: 90% | Inhibition [3]: 0%

O=C(Nc1ccc2c(ccn2C2CCCN(Cc3cc(F)cc(F)c3F)CC2)c1)c1ccco1 (centres undefined)
Inhibition [1]: 89% | Inhibition [2]: 94% | Inhibition [3]: 7%

CN(C)CCCOc1ccc(CN2CC[C@H](NC(=O)c3ccc(Cl)c(Cl)c3)C2)cc1Cl.O=C(O)C(F)(F)F
Inhibition [1]: 100% | Inhibition [2]: 35% | Inhibition [3]: 65%

CS(=O)(=O)CCOCc1ccc(-c2ccc3ncnc(Nc4ccc(OCc5cccc(F)c5)c(Cl)c4)c3c2)o1
Inhibition [1]: 96% | Inhibition [2]: 43% | Inhibition [3]: 1%

CC(Oc1ccc(Cl)cc1)C(=O)Nc1cc(C(F)(F)F)ccc1-n1cncn1 (centres undefined)
Inhibition [1]: 99% | Inhibition [2]: 98% | Inhibition [3]: 0%

COc1ccc(NC(=O)[C@H](Cc2ccccc2)Nc2cc(C)nc(NCCOc3ccccc3)n2)cc1.O=C(O)C(F)(F)F
Inhibition [1]: 98% | Inhibition [2]: 25% | Inhibition [3]: 11%

O=C(CC1SC(N2N=C(c3cccs3)CC2c2ccccc2)=NC1=O)Nc1ccc(Cl)cc1 (centres undefined)
Inhibition [1]: 83% | Inhibition [2]: 88% | Inhibition [3]: 18%

CCN(CC)CCN(Cc1ccc(-c2ccc(C(F)(F)F)cc2)cc1)C(=O)Cn1c(CCc2cc(F)cc(F)c2F)nc(=O)c2ccccc21.O=C(O)C(O)C(O)C(=O)O
Inhibition [1]: 100% | Inhibition [2]: 77% | Inhibition [3]: 36%

CN(C)CCOc1ccc(N2CCN(CCCCNC(=O)c3ccc(/C=C/c4cc(Cl)cc(Cl)c4)cc3)CC2)cc1
Inhibition [1]: 98% | Inhibition [2]: 84% | Inhibition [3]: 97%

Cc1cc(N(C)C)nc(Nc2ccc(NC(=O)c3ccccc3C)cc2)n1
Inhibition [1]: 93% | Inhibition [2]: 16% | Inhibition [3]: 0%

CC(=O)c1c(C)[nH]c(C(=O)Nc2ccc(-c3nc4ccc(C)cc4s3)cc2)c1C
Inhibition [1]: 92% | Inhibition [2]: 40% | Inhibition [3]: 11%

c1ccc([C@H]2CN3CCSC3=N2)cc1 [LEVAMISOLE]
Inhibition [1]: 93% | Inhibition [2]: 1% | Inhibition [3]: 11%

COc1ccc(NC(=O)c2ccc3cc4ccccc4cc3c2)cc1N1CCN(C)CC1
Inhibition [1]: 86% | Inhibition [2]: 29% | Inhibition [3]: 38%

Cc1cc(-c2cc(Cl)ccc2Cl)no1
Inhibition [1]: 96% | Inhibition [2]: 97% | Inhibition [3]: 36%

COc1cccc2c(NN=Cc3cccc(Cl)c3)ccnc12
Inhibition [1]: 100% | Inhibition [2]: 77% | Inhibition [3]: 19%

CC(O)C1CCCCN1C(=O)c1cccc(-c2cccc(-c3nc4cc(C(F)(F)F)ccc4[nH]3)c2)c1 (centres undefined)
Inhibition [1]: 100% | Inhibition [2]: 100% | Inhibition [3]: 32%
